Inconclusive results are not listed. The source made the active and inactive calls. Rule for the calls: active = hit-call score of the fitted dose curve at least 0.9, where 1 is the maximum; inconclusive = response in the unintended direction; inactive = score below 0.9.
Molecular target: Androgen Receptor/SRC-1 Co-activator, AR (gene 367) (UniProt P10275)
Experiment: OT_AR_ARSRC1_0480: Odyssey Thera (OT) 8-hour HEK293T Protein-Complementation Assay for Androgen Receptor/SRC-1 Co-activator (AID 2283354);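 note: hits raise the complementation signal above DMSO so AC50 marks enhancers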
Experimental: OT_AR_ARSRC1_0480 is a cell-based, single-readout assay that uses HEK293T, a human kidney cell line, with measurements taken at 8 hours after chemical dosing in a 384-well plate.OT_AR_ARSRC1_0480 is one of one assay component(s) measured or calculated from the OT_AR_ARSRC1_0480 assay. It is designed to make measurements of protein fragment complementation, a form of binding reporter, as detected with fluorescence intensity signals by Protein-fragment Complementation technology.Data from the assay component OT_AR_ARSRC1_0480 was analyzed into 1 assay endpoint. This assay endpoint, OT_AR_ARSRC1_0480, was analyzed in the positive analysis fitting direction relative to DMSO as the negative control and baseline of activity. Using a type of binding reporter, measures of receptor for gain-of-signal activity can be used to understand the binding at the pathway-level as they relate to the gene AR. Furthermore, this assay endpoint can be referred to as a primary readout, because the performed assay has only produced 1 assay endpoint. To generalize the intended target to other relatable targets, this assay endpoint is annotated to the nuclear receptor intended target family, where the subfamily is steroidal.
Protein-fragment complementation assay, or PCA, is a method for the identification and quantification of protein-protein interactions. In the PCA, the proteins of interest ("bait" and "prey") are each covalently linked to fragments of a third protein (e.g. DHFR, which acts as a "reporter"). Interaction between the bait and the prey proteins brings the fragments of the reporter protein in close proximity to allow them to form a functional reporter protein whose activity can be measured. The OT AR / SRC-1 assay assessed androgen receptor chemical interactions using a rapidly maturing, intensely fluorescent mutant of YFP known as Venus, rationally dissected into two separate fragments. […] Fusion constructs were transfected into HEK293T cells with a (Gly4Ser)2 linker between the AR/SRC-1 and YFP fragment genes to facilitate complementation when interacting proteins bring fragments into close proximity. The construct is stably expressed in HEK293T cells. […] Images were acquired on an Evotec Opera at 2 wavelengths (488 and 635nm), and the ratio of fluorescence in the nucleus relative to fluorescence in the cytoplasm (N/C Ratio) in the 488nm channel was calculated for a minimum of 400 cells per image. Both agonists and antagonists of the AR receptor induce nuclear translocation to varying degrees. […] The OT AR/SRC-1 assay was also run for 16 hours (see description for OT_AR_ARSRC1_0960).

Chain of Androgen Receptor/SRC-1 Co-activator, AR (gene 367) (P10275 whole entry, looked up): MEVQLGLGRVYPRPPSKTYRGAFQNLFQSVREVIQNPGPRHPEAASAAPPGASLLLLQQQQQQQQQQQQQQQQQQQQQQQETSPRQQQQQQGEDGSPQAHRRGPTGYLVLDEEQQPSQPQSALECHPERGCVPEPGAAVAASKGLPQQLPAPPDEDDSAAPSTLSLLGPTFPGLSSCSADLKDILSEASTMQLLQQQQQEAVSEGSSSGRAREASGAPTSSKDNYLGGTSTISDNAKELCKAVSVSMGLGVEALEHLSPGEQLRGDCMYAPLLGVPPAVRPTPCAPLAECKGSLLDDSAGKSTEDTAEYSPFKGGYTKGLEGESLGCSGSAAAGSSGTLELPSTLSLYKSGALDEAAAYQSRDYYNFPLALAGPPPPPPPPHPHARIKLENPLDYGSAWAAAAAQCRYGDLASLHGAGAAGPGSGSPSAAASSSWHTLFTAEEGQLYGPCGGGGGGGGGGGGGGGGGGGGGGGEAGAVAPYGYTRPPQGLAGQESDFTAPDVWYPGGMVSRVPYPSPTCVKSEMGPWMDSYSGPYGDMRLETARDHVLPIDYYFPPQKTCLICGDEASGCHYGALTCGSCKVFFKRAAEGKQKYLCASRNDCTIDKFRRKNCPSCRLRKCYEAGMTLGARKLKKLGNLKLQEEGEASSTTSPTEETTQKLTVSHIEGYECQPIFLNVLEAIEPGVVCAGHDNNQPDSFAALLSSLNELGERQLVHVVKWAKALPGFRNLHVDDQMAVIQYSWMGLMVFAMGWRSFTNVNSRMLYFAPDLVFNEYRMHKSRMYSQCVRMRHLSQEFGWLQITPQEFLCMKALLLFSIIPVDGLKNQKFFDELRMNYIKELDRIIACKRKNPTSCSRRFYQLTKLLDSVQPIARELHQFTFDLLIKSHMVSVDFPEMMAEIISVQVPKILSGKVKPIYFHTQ

**Q.** For `Oc1ccc(Cl)cc1Cc1ccccc1`, which AC50 is on record?
**A.** 63.2 µM (active)

**Q.** `O=[N+]([O-])c1c(Cl)c(Cl)c(Cl)c(Cl)c1Cl` was tested. Which outcome did it give?
**A.** inactive

**Q.** For `O=S1OCC2C(CO1)C1(Cl)C(Cl)=C(Cl)C2(Cl)C1(Cl)Cl` (stereo not given), which AC50 is on record?
**A.** 31.8 µM (active)

**Q.** For `CCCN(CCC)c1c([N+](=O)[O-])cc(C(F)(F)F)cc1[N+](=O)[O-]`, which outcome is on record?
**A.** inactive

**Q.** How did the outcome turn out when `C#CCN1C(=O)COc2cc(F)c(N3C(=O)C4=C(CCCC4)C3=O)cc21` was run?
**A.** inactive

**Q.** Which outcome does the source give for `CCC(C)(C)C(=O)OC1=C(c2ccc(Cl)cc2Cl)C(=O)OC12CCCCC2` here?
**A.** inactive

**Q.** For `C[C@H]1[C@H](c2ccc(Cl)cc2)SC(=O)N1C(=O)NC1CCCCC1`, which outcome is on record?
**A.** inactive

**Q.** With `Cc1[nH]c(=O)n(C(C)(C)C)c(=O)c1Cl` as the molecule, how does the outcome read?
**A.** inactive

**Q.** Which outcome does the source give for `O=C(O)CCCOc1ccc(Cl)cc1Cl` here?
**A.** inactive

**Q.** How did the outcome turn out when `CCOC1Oc2ccc(OS(C)(=O)=O)cc2C1(C)C` (stereo not given) was run?
**A.** inactive

Reference: PubChem BioAssay (EPA / NIEHS)
